Bioassay records from PubChem BioAssay.
Shiga inhibitor – blocks Shiga toxin action in Vero cells | Vero cells, Shiga toxin protein synthesis inhibition reporter | inhibition, % at 38.7 µM | hit rate 9.2% among 290,000 | AID 2315; in the data active means inhibition mostly above about 28%, no sharp cut-off; inactive means mostly below about 43%; further: 0% is about no effect
Vaccinia mCherry – inhibitors of vaccinia virus infection (mCherry reporter signal); hit rate 0.63% among 310,000; Vaccinia virus mCherry reporter infection, fluorescence; Potency, µM (series often up to 36.5 µM), for the others: at the top dose activity change, negative = inhibition, usual class: inhibitors; calls by dose curve; tested in A549 cells; further: potency means the concentration at half of the fitted maximal effect; on the % scale 0 is the no-effect control and ±100 the full control effect; nearly all actives have a fitted effect of over 35% in size
LASV entry inh – blocks Lassa virus binding to or entry into cells | Potency, µM (highest dose often 37.9 µM), for inactives: at the highest dose activity change, negative = inhibition, hits mostly inhibitors | hit rate 1.2% among 300,000 | Lassa virus pseudotype entry inhibition, cell reporter; calls by dose curve; tested in HEK293 cells; further: potency means the concentration at half of the fitted maximal effect; on the % scale 0 is the no-effect control and ±100 the full control effect; nearly all actives have a fitted effect of over 50% in size
CHX counter – affects cycloheximide protein synthesis inhibition readout, counter-screen | AID 2314 | max response, % | cell reporter, cycloheximide protein synthesis inhibition counterscreen | hit rate 12% among 300,000; in the data active means max response mostly above about 13%, no sharp cut-off; inactive means mostly below about 14%; further: read at 38.3 µM for the half of the compounds with a filed dose; 0% is about no effect
Marburg entry inh – Marburg virus entry inhibition; Marburg virus pseudotyped entry inhibition, cell reporter; AID 540276; Potency, µM (titrated, usually from 37.8 µM), inactives show at the highest dose activity change, negative = inhibition, most hits filed as inhibitors; hit rate 1.8% among 300,000; calls by dose curve; tested in HEK293 cells; further: potency means the concentration at half of the fitted maximal effect; on the % scale 0 is the no-effect control and ±100 the full control effect
VACV Venus inh – inhibitors of vaccinia virus (Venus reporter); Vaccinia virus Venus reporter expression, fluorescence; Potency, µM (highest dose often 36.5 µM), without a hit: top-dose activity change, negative = inhibition, most hits filed as inhibitors; hit rate 0.46% among 330,000; calls by dose curve; tested in A549 cells; further: potency means the concentration at half of the fitted maximal effect; on the % scale 0 is the no-effect control and ±100 the full control effect; nearly all actives have a fitted effect of over 30% in size
* hit, by the source's call; i = inactive; ? = inconclusive; / = no result shown; + = active, no number; [ ] = another dose, or the depositor's remark. Only a selection was taken, and hits are over-represented in it overall.

SMILES	Shiga inhibitor	Vaccinia mCherry	LASV entry inh	CHX counter	Marburg entry inh	VACV Venus inh
CCn1c(SCC(=O)Nc2ccc(C(C)=O)cc2)nc2ccccc21	107*	/	5%	42*	?	/
COc1ccc(CC(=O)OCC(=O)NC(=O)NC23CC4CC(CC(C4)C2)C3)cc1	-18	/	-27%	8	1%	/
O=C(CCN1CCN(S(=O)(=O)c2cccc([N+](=O)[O-])c2)CC1)Nc1ccccc1F	-9	-3%	-13%[46.1 µM]	-7	-30%[46.1 µM]	5%
O=C(NN=Cc1ccc(N(CCCl)CCCl)cc1Cl)c1cccnc1	/	?	?	/	1.6µM*	?
NS(=O)(=O)OCCCCCc1ccccc1	19	i	/	14*	/	-7%
COC(=O)C1=C(C)N=C2S[C@H](C)C(=O)N2[C@@H]1/C=C\c1ccccc1OC	/	/	/	/	2%	/
COc1cc(C(=O)Nc2ccc3c(c2)OCCO3)c(-n2cnnn2)cc1OC	-13	/	7%	-3	-1%	/
C=CCc1cccc(C=NNC(=O)CN2CCN(Cc3ccccc3)CC2)c1O	/	/	12µM*	/	?	/
O=C(COC(=O)c1c(Cl)cccc1Cl)NC1CCCCC1	38	i	?	22	14%[46.1 µM]	-15%
CN(C)C(=O)OC1CNC(C#Cc2cc3ncnc(Nc4ccc(OCc5cccc(F)c5)c(Cl)c4)c3s2)C1 (stereo not given)	/	/	5µM*	/	/	/
CC(C)c1ccc(NC(=S)Nc2cccc3ccccc23)cc1	98*	?	12%[46.1 µM]	55*	4%[46.1 µM]	-7%
CC1(C(=O)NCCN2CCOCC2)C=CCN1C(=O)c1ccccc1 (stereo not given)	41*	i	-1%	26*	1%	-4%
CCOc1ccc(NC(=O)CC2C(=O)N(c3ccc(F)cc3)C(=O)N2Cc2ccc(OC)c(OC)c2)cc1 (stereo not given)	/	3%	-13%[46.1 µM]	/	-23%[46.1 µM]	-1%
CN(Cc1ccccc1)CC(O)COc1ccc(CNCc2cccnc2)cc1 (stereo not given)	-6	/	/	-1	/	/
CCc1sc(C(=O)N2CCN(c3ncccn3)CC2)cc1Br	-6	/	/	-3	/	/
O=C(Nc1ccc2oc(=O)ccc2c1)c1cc2ccccc2o1	54*	/	-7%	35*	?	-18%
CN(c1ccccc1)S(=O)(=O)c1cccc(NC(=O)CN2CCCc3ccccc32)c1	28	-20%	?	2	8.9µM*	-25%
COc1ccc(CN2CCNC(=O)C2CC(=O)N2CCCCO2)cc1OC (stereo not given)	-10	/	/	-2	/	/
CN1C(=O)/C(=C/c2ccc3c(c2)OCO3)N=C1c1ccccc1	-8	-13%	1%	-5	-15%	-6%
COc1cccc(/C=C2\SC(=S)N(CCC(=O)Nc3ccc(O)cc3)C2=O)c1	47*	/	/	30*	/	/
COc1cccc(N/N=C(\C#N)S(=O)(=O)C(C)(C)C)c1	-4	-26%	0%[46.1 µM]	8	-6%[46.1 µM]	1%
COCCNC(=O)c1ccc(CSc2nc3ccncc3n2Cc2ccccc2)cc1	/	-2%	2%[46.1 µM]	/	?	7%
C=C1C[C@H]2[C@@H]3C=C(C)C4=CC(=O)CC[C@]4(C)[C@H]3CC[C@]2(C)[C@@]1(OC(C)=O)C(C)=O	13	-15%	/	-10	/	-10%
CS(=O)(=O)N(CC(=O)Nc1ccc2c(c1)OCO2)c1ccc(Cl)cc1	116*	/	-1%	36*	28%	/
COc1ccc(/C=N/NC(=O)c2ccccc2O)cc1COc1ccccn1	41*	?	/	23*	/	-11%
SMILES	Shiga inhibitor	Vaccinia mCherry	LASV entry inh	CHX counter	Marburg entry inh	VACV Venus inh
CNC(=O)c1c(NC(=O)c2nc3ccccc3s2)sc2c1CCC2	94*	/	/	26*	3%	/
CCOc1ccc(S(=O)(=O)NCc2ccccn2)c(C)c1C	7	i	-13%[46.1 µM]	8	-6%[46.1 µM]	-13%
CCOc1ccc(-c2nonc2NC(=O)c2ccccc2C)cc1	/	-11%	2%[46.1 µM]	/	2%[46.1 µM]	-7%
C[C@@H]1CN([C@H](C)CO)C(=O)CCCn2nncc2CO[C@@H]1CN(C)S(=O)(=O)c1ccc(Cl)cc1	/	-6%	/	/	/	5%
NC(=O)c1cc(Cc2ccccc2)sc1NC(=O)c1ccco1	78*	/	?	47*	?	/
Cn1nnnc1SCc1ccc(C(=O)Nc2ccc(Br)cc2)cc1	57*	/	?	47*	14%	-15%
Cc1ccc(SCC(=O)Nc2ccc(S(=O)(=O)Nc3ncccn3)cc2)cc1	-2	/	6%	3	?	/
O=C(O)c1cccc(-c2nnn(Cc3ccccc3Cl)n2)c1	96*	-7%	8.2µM*	41*	6.3µM*	3%
